PTHR1 agonist: PTHR1 (human) receptor agonism; Q03431; HEK293 GP2 PTHR1 cells, GloSensor cAMP luminescence, 1 h; Potency, µM (top dose mostly 115 µM), usual class: activators; 410,000 compounds, 0.075% hits; also: nearly all actives have a fitted effect of over 55% in size
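HEK-293-derived GP2 cells expressing PTHR1 and a GloSensor cAMP reporter, 3,000/well, plated overnight, given luciferin plus IBMX (each 0.5 mM as added) for 1 h at 37 °C, then compound for 1 h at 37 °C. Luminescence was read after 15 min at room temperature.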
D3 antag: blocks the human D3 dopamine receptor. D3R cells, DiscoveRx beta-arrestin luminescence, antagonist mode; hits give low values. 360,000 compounds, 2.5% hits. max response, negative = inhibition, %; in the data active = max response below about -50%; inconclusive = no clear call, values can overlap the other calls
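Cells plated overnight at 1500 cells/well, then exposed to library compounds with dopamine controls for 90 minutes at 37 degrees C. DiscoveRx reagent added for 30–60 minutes at room temperature; luminescence read, quantitative HTS format.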
BRCA1 expr up: increases BRCA1 expression. MCF7-BRCA1-FFLuc reporter, luminescence, 48 h; response scale: scaled: vehicle 0%, 10 µM genistein 100%. Potency, µM (top dose mostly 46.1 µM), hits mostly activators. 380,000 compounds, 1.1% hits; also: nearly all actives have a fitted effect of over 80% in size
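Activators of BRCA1 expression were detected as increased firefly luciferase luminescence in engineered MCF7 cells after 48 h compound incubation. Signals were scaled to genistein 10 microM as full activation.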
DRD3 agonist: agonists of human D3 dopamine receptor; max activation, %; AID 652048; P35462; D3R DiscoveRx beta-arrestin cells, luminescence, 90 min; 410,000 compounds, 0.58% hits; in the data active = max activation above about 30%
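Agonist-mode cell screen: cells plated at 1500/well and incubated overnight at 37 °C, then exposed to library compounds for 90 min at 37 °C. Detection reagent was added for 30–60 min at room temperature, and luminescence was read.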
B2AR arrestin: recruits beta-arrestin to the human beta2-adrenergic receptor. 330,000 compounds, 0.02% hits. P07550. Potency, µM (series often up to 46.1 µM), usual class: activators. beta-arrestin recruitment to beta2AR, cell-based reporter; also: nearly all actives have a fitted effect of over 65% in size
Target sequence (P07550 whole entry, looked up): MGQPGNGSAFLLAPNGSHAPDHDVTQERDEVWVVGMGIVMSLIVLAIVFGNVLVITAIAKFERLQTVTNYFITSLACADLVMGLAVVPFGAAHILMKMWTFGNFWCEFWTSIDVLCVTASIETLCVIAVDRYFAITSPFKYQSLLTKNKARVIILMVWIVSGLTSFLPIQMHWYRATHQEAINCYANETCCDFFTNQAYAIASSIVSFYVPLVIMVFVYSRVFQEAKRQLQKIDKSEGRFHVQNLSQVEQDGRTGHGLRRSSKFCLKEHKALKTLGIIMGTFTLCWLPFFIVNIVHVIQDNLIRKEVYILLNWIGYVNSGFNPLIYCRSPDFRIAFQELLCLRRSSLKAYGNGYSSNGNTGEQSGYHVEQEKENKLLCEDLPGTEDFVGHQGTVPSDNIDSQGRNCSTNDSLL
RGS4 inh: human RGS4 inhibition; 390,000 compounds, 0.039% hits; Potency, µM (series often up to 114 µM), usual class: inhibitors; P49798; Transcreener GDP fluorescence polarization, RGS4-accelerated GTP hydrolysis; also: nearly all actives have a fitted effect of over 75% in size
Target sequence (P49798 whole entry, looked up): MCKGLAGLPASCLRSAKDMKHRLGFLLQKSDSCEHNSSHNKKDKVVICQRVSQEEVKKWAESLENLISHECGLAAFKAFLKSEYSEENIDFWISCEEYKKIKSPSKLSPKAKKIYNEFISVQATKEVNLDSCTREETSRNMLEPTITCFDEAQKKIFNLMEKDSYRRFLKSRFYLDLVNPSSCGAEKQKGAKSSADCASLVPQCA
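MLSMR compounds (23 nl, pin-transferred) preincubated 10 min at room temperature with a 500nM (2x) first reagent, then RGS4 at 900nM (2x) plus Transcreener GDP mix added; fluorescence polarization (620/688 nm) read before and after 90 min at 30 °C.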
Each line names hits and unclear results; the compound was inactive in the other large screens. Only some compounds are listed: those with a hit (about 3.7% of all), similar ones and a draw of the others. Unless noted, calls follow the shape of the dose curve; as a rule, active = well fitted curve in the direction sought with a large enough effect; inconclusive = small, poorly fitted or top-dose-only effect, or another doubt; inactive = no such curve, though single readings can be large; an effect the other way counts as inactive or inconclusive.

CCc1ccc(NC(=O)CCS(=O)(=O)c2ccc3c(c2)n(C)c(=O)c(=O)n3C)cc1	none (no result: D3 antag, BRCA1 expr up, B2AR arrestin)
c1ccc2c(CC3=NCCN3)cccc2c1	none
CCOC(=O)C(CCCCOc1cccc(CC)c1)C(=O)OCC	none
CSc1ncccc1C(=O)OCC(=O)NC1CCC(C)CC1 (stereo unspecified)	none
COc1ccc(-n2c(Cc3cccn3C)nnc2SCC(=O)Nc2cccc(OC)c2)cc1	none
C=CCN1N=C(/C=C/c2ccc(C)cc2)CCC1=O	BRCA1 expr up 11µM
COc1ccc(-n2nc(C(=O)Nc3ccc(Cl)cn3)c3c4ccccc4n(C)c3c2=O)cc1	none (no result: D3 antag, BRCA1 expr up, B2AR arrestin)
COc1ccc(NC(=O)c2ccc3nccnc3c2)cc1	BRCA1 expr up 2.8µM
NC(=O)c1ccccc1NC(=O)C1CCCN(c2ncnc3onc(-c4ccc(F)cc4)c23)C1 (stereo unspecified)	none (no result: D3 antag, BRCA1 expr up, B2AR arrestin)
CCCOc1ccc(C(=O)NCC(c2cccs2)N(C)C)cc1OC (stereo unspecified)	D3 antag inconclusive
CC1CN(Cc2c(O)ccc3c(=O)c(-c4ccccc4)coc23)CC(C)O1 (stereo unspecified)	none
C=CCn1c2ccccc2c(=O)c2cc(C#CC[C@@H](C)O)ccc21	BRCA1 expr up 3.55µM
Cc1ccc(Nc2nc(N)nc(CSc3ncccn3)n2)cc1	BRCA1 expr up 2.24µM
OCC1(Cc2ccc(Cl)cc2)CCN(Cc2ccc3nsnc3c2)CC1	D3 antag inconclusive
CCOC(=O)c1cccc(NC(=O)Cn2nc3c(cc2=O)CCCC3)c1	none (no result: D3 antag, BRCA1 expr up, B2AR arrestin)
CC1(C)C2CC[C@]1(C)C(=O)N(CCCCN1CCN(c3ccccn3)CC1)C2=O	DRD3 agonist 80
COC(=O)c1nc(NC(=O)c2ccccc2Cl)n[nH]1	D3 antag -60
CN1CCC/C1=C/C=C1\SC(=S)NC1=O	D3 antag -64, BRCA1 expr up 10µM
Cn1c(CCNC(=O)c2ccc(F)cc2)nc2ccccc21	D3 antag -66
O=C(NCc1ccc2c(c1)CCN2C(=O)c1ccncc1)c1cccc(F)c1	none (no result: D3 antag, BRCA1 expr up, B2AR arrestin)
Cc1cc(C)c2c(=O)cc(C(=O)NCc3ccccc3)oc2c1	D3 antag -53
O=C(CN1CCN(c2ccccc2)CC1)N1CCc2ccccc21	D3 antag inconclusive
O=C(C1CCCO1)N1CCN(C(=S)Nc2cc(F)cc(F)c2)CC1 (stereo unspecified)	none
CN(C)c1cccc(-c2csc(N3CCC(C(N)=O)CC3)n2)c1	BRCA1 expr up inconclusive (no result: D3 antag, DRD3 agonist)
Cc1ccnc(NC(=O)CCC2COc3ccccc3O2)c1 (stereo unspecified)	none
COc1ccc(NC(=O)/C=C/c2cccc(F)c2)cn1	BRCA1 expr up 7.1µM
FC(F)(F)c1cccc(CN2CCC(c3cc(-c4cccs4)n[nH]3)CC2)c1	D3 antag -80
CCCCOc1ccccc1C(=O)Nc1nonc1-c1ccccc1	DRD3 agonist 35 (no result: D3 antag, BRCA1 expr up, B2AR arrestin)
Cc1ccc(S(=O)(=O)N(CC(=O)NCCC2=CCCCC2)Cc2ccccc2F)cc1	D3 antag -74
C#CCC(Cc1cnc2nc(N)nc(N)c2n1)c1ccc(C(=O)N[C@@H](CCC(=O)O)C(=O)O)cc1 (stereo partly specified)	none (no result: PTHR1 agonist, D3 antag, BRCA1 expr up, B2AR arrestin, RGS4 inh)
CCc1nc2c(sc3nc4c(cc32)COC(C)(C)C4)c(=O)n1CCN(CC)CC	none
COc1ccc(NC(=O)c2ccc(C)cc2Cl)c([N+](=O)[O-])c1	D3 antag -62.8, BRCA1 expr up inconclusive
CCOC(=O)c1c(C)[nH]c(C(C)=NNC(=O)c2cccs2)c1C	BRCA1 expr up 2.8µM
CCCCN1CC(N2CCN(Cc3ccccc3)CC2)CS1(=O)=O (stereo unspecified)	D3 antag inconclusive (no result: B2AR arrestin, RGS4 inh)
CCNc1nc(NCC)nc(-n2nc(C)cc2C)n1	B2AR arrestin 7.9µM
Cc1cccc2cc(CN(Cc3nnnn3C3CCCCC3)C3CCCC3)c3nnnn3c12	D3 antag -64.8
CCOC(=O)c1c(-c2ccc(C)o2)csc1NC(=S)NC(=O)N(C)C	D3 antag -55.0, RGS4 inh inconclusive
Cc1ccc(S(=O)(=O)/N=C2\C=C(Nc3cccc(C(=O)O)c3)C(=O)c3ccccc32)c(C)c1	D3 antag -71
COc1ccc(CNC(=O)Cn2c(=O)nc(-c3ccccc3)c3ccccc32)cc1OC	DRD3 agonist 33 (no result: D3 antag, BRCA1 expr up, B2AR arrestin)
CN(C)CC/C=C1/c2ccccc2CS(=O)(=O)c2ccccc21	none (no result: B2AR arrestin)
COc1ccc(C(=O)OCCN2CCCCC2)cc1	D3 antag -78
CCN(CC)c1ccc(/C=N/N=C(N)N)c(O)c1	none
Cc1ccc(C)c(NC(=S)NC(NC(=O)Cc2cccc3ccccc23)C(Cl)(Cl)Cl)c1 (stereo unspecified)	D3 antag -50
COc1cc(N(CCCn2cnc3c(SC)ncnc32)CCCn2cnc3c(SC)ncnc32)cc(OC)c1OC	none (no result: B2AR arrestin, RGS4 inh)
Cc1occc1-c1nnc(SCC(=O)N2CCCCC2)n1C	none
CS/C(N)=N/N=C/c1cc(C)ccc1O	BRCA1 expr up inconclusive, B2AR arrestin inconclusive
CC(=C/c1ccccc1)/C=C1/SC(N2CCOCC2)=NC1=O	BRCA1 expr up 11µM
CC(OC(=O)c1ccccc1OCCOc1ccccc1)C(=O)Nc1ccc(Br)cc1 (stereo unspecified)	none (no result: PTHR1 agonist, D3 antag, DRD3 agonist, B2AR arrestin, RGS4 inh)
CCCCNC(=S)N1CCC(Cc2ccccc2)CC1	none
COc1ccccc1CNC(=O)C(C)n1c(=O)cc(-c2ccccc2)c2c(C)nn(C)c21 (stereo unspecified)	none (no result: D3 antag, BRCA1 expr up, B2AR arrestin)
COc1ccccc1/C=C/C=N/n1c(-c2ccccn2)n[nH]c1=S	BRCA1 expr up 11.2µM

Screens deposited in PubChem BioAssay by National Center for Advancing Translational Sciences (NCATS).
